To fix the notation:
T1: RBFOX1 RRM (Homo sapiens, UniProt Q9NWB1 109-208)
T1 sequence: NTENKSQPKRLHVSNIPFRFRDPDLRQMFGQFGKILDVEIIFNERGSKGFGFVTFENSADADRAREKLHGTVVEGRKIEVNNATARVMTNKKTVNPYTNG

B1: ACUCUUG (DNA:RNA)
RNA: GGGAGACCGGAAUUCAGAUUGUCCACUCUUGUUAAAUCCCGUCGUAGCCACCA
DNA 1: CAATCTGAATTCCGGTCTCCC
DNA 2: TGGTGGCTACGACGGGATT
B2: GAGUGCG (DNA:RNA)
RNA: B1 RNA with A25G, C26A, U27G, C28U, U29G, U30C
DNA 1: CAATCTGAATTCCGGTCTCCC
DNA 2: TGGTGGCTACGACGGGATT
B3: UGCCUUA (DNA:RNA)
RNA: B1 RNA with A25U, C26G, U27C, G31A
DNA 1: CAATCTGAATTCCGGTCTCCC
DNA 2: TGGTGGCTACGACGGGATT
B4: UUUUCUC (DNA:RNA)
RNA: B1 RNA with A25U, C26U, C28U, U29C, G31C
DNA 1: CAATCTGAATTCCGGTCTCCC
DNA 2: TGGTGGCTACGACGGGATT
B5: UUGUCUC (DNA:RNA)
RNA: B1 RNA with A25U, C26U, U27G, C28U, U29C, G31C
DNA 1: CAATCTGAATTCCGGTCTCCC
DNA 2: TGGTGGCTACGACGGGATT
B6: UUCAGGC (DNA:RNA)
RNA: GGGAGACCGGAAUUCAGAUUGUCCUUCAGGCUUAAAUCCCGUCGUAGCCACCA
DNA 1: CAATCTGAATTCCGGTCTCCC
DNA 2: TGGTGGCTACGACGGGATT
B7: AUGCUGC (DNA:RNA)
RNA: B1 RNA with C26U, U27G, U30G, G31C
DNA 1: CAATCTGAATTCCGGTCTCCC
DNA 2: TGGTGGCTACGACGGGATT
B8: AGCCAUG (DNA:RNA)
RNA: B1 RNA with C26G, U27C, U29A
DNA 1: CAATCTGAATTCCGGTCTCCC
DNA 2: TGGTGGCTACGACGGGATT
B9: ACCAUGG (DNA:RNA)
RNA: B1 RNA with U27C, C28A, U30G
DNA 1: CAATCTGAATTCCGGTCTCCC
DNA 2: TGGTGGCTACGACGGGATT
B10: CAGCAUC (DNA:RNA)
RNA: B1 RNA with A25C, C26A, U27G, U29A, G31C
DNA 1: CAATCTGAATTCCGGTCTCCC
DNA 2: TGGTGGCTACGACGGGATT
B11: ACCAUGU (DNA:RNA)
RNA: B1 RNA with U27C, C28A, U30G, G31U
DNA 1: CAATCTGAATTCCGGTCTCCC
DNA 2: TGGTGGCTACGACGGGATT
B12: AGCAUUG (DNA:RNA)
RNA: B1 RNA with C26G, U27C, C28A
DNA 1: CAATCTGAATTCCGGTCTCCC
DNA 2: TGGTGGCTACGACGGGATT
B13: CAGCAUA (DNA:RNA)
RNA: B1 RNA with A25C, C26A, U27G, U29A, G31A
DNA 1: CAATCTGAATTCCGGTCTCCC
DNA 2: TGGTGGCTACGACGGGATT
B14: AGCAUGG (DNA:RNA)
RNA: B1 RNA with C26G, U27C, C28A, U30G
DNA 1: CAATCTGAATTCCGGTCTCCC
DNA 2: TGGTGGCTACGACGGGATT
B15: CAGCAUG (DNA:RNA)
RNA: B1 RNA with A25C, C26A, U27G, U29A
DNA 1: CAATCTGAATTCCGGTCTCCC
DNA 2: TGGTGGCTACGACGGGATT
B16: AUGCUUG (DNA:RNA)
RNA: B1 RNA with C26U, U27G
DNA 1: CAATCTGAATTCCGGTCTCCC
DNA 2: TGGTGGCTACGACGGGATT
B17: ACCAUGC (DNA:RNA)
RNA: B6 RNA with U25A, U26C, G29U
DNA 1: CAATCTGAATTCCGGTCTCCC
DNA 2: TGGTGGCTACGACGGGATT
B18: AGCAUGU (DNA:RNA)
RNA: B6 RNA with U25A, U26G, G29U, C31U
DNA 1: CAATCTGAATTCCGGTCTCCC
DNA 2: TGGTGGCTACGACGGGATT
B19: CAACUAC (DNA:RNA)
RNA: B1 RNA with A25C, C26A, U27A, U30A, G31C
DNA 1: CAATCTGAATTCCGGTCTCCC
DNA 2: TGGTGGCTACGACGGGATT
B20: UGACGCG (DNA:RNA)
RNA: B1 RNA with A25U, C26G, U27A, U29G, U30C
DNA 1: CAATCTGAATTCCGGTCTCCC
DNA 2: TGGTGGCTACGACGGGATT
B21: UACCGAU (DNA:RNA)
RNA: B6 RNA with U26A, A28C, G30A, C31U
DNA 1: CAATCTGAATTCCGGTCTCCC
DNA 2: TGGTGGCTACGACGGGATT
B22: GACGCUG (DNA:RNA)
RNA: B1 RNA with A25G, C26A, U27C, C28G, U29C
DNA 1: CAATCTGAATTCCGGTCTCCC
DNA 2: TGGTGGCTACGACGGGATT
B23: GGAGUCU (DNA:RNA)
RNA: B1 RNA with A25G, C26G, U27A, C28G, U30C, G31U
DNA 1: CAATCTGAATTCCGGTCTCCC
DNA 2: TGGTGGCTACGACGGGATT
B24: GGGAUCU (DNA:RNA)
RNA: B1 RNA with A25G, C26G, U27G, C28A, U30C, G31U
DNA 1: CAATCTGAATTCCGGTCTCCC
DNA 2: TGGTGGCTACGACGGGATT
B25: GGGAGUC (DNA:RNA)
RNA: B6 RNA with U25G, U26G, C27G, G30U
DNA 1: CAATCTGAATTCCGGTCTCCC
DNA 2: TGGTGGCTACGACGGGATT
B26: GCGGAUC (DNA:RNA)
RNA: B1 RNA with A25G, U27G, C28G, U29A, G31C
DNA 1: CAATCTGAATTCCGGTCTCCC
DNA 2: TGGTGGCTACGACGGGATT
B27: CGGAGUC (DNA:RNA)
RNA: B6 RNA with U25C, U26G, C27G, G30U
DNA 1: CAATCTGAATTCCGGTCTCCC
DNA 2: TGGTGGCTACGACGGGATT
B28: GGAUCUU (DNA:RNA)
RNA: B1 RNA with A25G, C26G, U27A, C28U, U29C, G31U
DNA 1: CAATCTGAATTCCGGTCTCCC
DNA 2: TGGTGGCTACGACGGGATT
B29: GGAUCUC (DNA:RNA)
RNA: B1 RNA with A25G, C26G, U27A, C28U, U29C, G31C
DNA 1: CAATCTGAATTCCGGTCTCCC
DNA 2: TGGTGGCTACGACGGGATT
B30: GUUAAUC (DNA:RNA)
RNA: B6 RNA with U25G, C27U, G29A, G30U
DNA 1: CAATCTGAATTCCGGTCTCCC
DNA 2: TGGTGGCTACGACGGGATT
B31: GGGGAUC (DNA:RNA)
RNA: B1 RNA with A25G, C26G, U27G, C28G, U29A, G31C
DNA 1: CAATCTGAATTCCGGTCTCCC
DNA 2: TGGTGGCTACGACGGGATT
B32: GGAGAUC (DNA:RNA)
RNA: B1 RNA with A25G, C26G, U27A, C28G, U29A, G31C
DNA 1: CAATCTGAATTCCGGTCTCCC
DNA 2: TGGTGGCTACGACGGGATT
B33: CGGAUCU (DNA:RNA)
RNA: B1 RNA with A25C, C26G, U27G, C28A, U30C, G31U
DNA 1: CAATCTGAATTCCGGTCTCCC
DNA 2: TGGTGGCTACGACGGGATT
B34: GGGAAUC (DNA:RNA)
RNA: B6 RNA with U25G, U26G, C27G, G29A, G30U
DNA 1: CAATCTGAATTCCGGTCTCCC
DNA 2: TGGTGGCTACGACGGGATT

Positions count from the first letter of the chain named. In all, about 16,000 sequences were measured (“ka relative to ugcaugu”: median about 0.0091, highest 2% from about 0.032 on). The entries come from a sample that favours the highest values as a whole.

For the test, the target named is T1, RBFOX1 RRM. Put plainly: EMSA; HiTS-Eq, 1 nM pool, 10 min; buffer printed only for the single-RNA assays: 10 mM Tris pH 7.5, 150 mM NaCl, 3.4 mM EDTA, 0.001% NP-40, 30 C. As to conditions: tags: His6 N-terminal (pET28a); label: 5' 32P. The method, boiled down:
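A pool of RNA with 7 randomized nucleotides, 5′-radiolabelled and with DNA-annealed flanks, was equilibrated at 1 nM for 10 min in 50 µL with purified RbFox RRM, wild type or mutant, across increasing protein concentrations. Free RNA was separated by 8% native PAGE, excised, reverse-transcribed, barcoded by PCR and sequenced. Relative association constants were obtained from read-count changes of each RNA species versus the control reaction and normalised to the cognate motif.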
(In general: A gel shift assay detects complexes by their altered migration in electrophoresis.)
Consider B1, for which the binding signal was 0.0078 KA relative to UGCAUGU.
As for B2, the binding signal is 0.0156 KA relative to UGCAUGU.
Take B3: the binding signal was 0.00671 KA relative to UGCAUGU.
Under B4 stands 0.0162 KA relative to UGCAUGU; under B5, 0.0203 KA relative to UGCAUGU; under B6, 0.0127 KA relative to UGCAUGU.
As for B7, the figure is 0.00746 KA relative to UGCAUGU.
With B8, the binding signal is 0.0102 KA relative to UGCAUGU.
Under B9 stands 0.00726 KA relative to UGCAUGU.
Turning to B10, the binding signal is 0.0124 KA relative to UGCAUGU.
Under B11 stands 0.00472 KA relative to UGCAUGU; under B12, 0.0104 KA relative to UGCAUGU.
On to B13, for which the binding signal is 0.00331 KA relative to UGCAUGU.
In the case of B14, the binding signal is 0.347 KA relative to UGCAUGU.
As for B15, the figure is 0.665 KA relative to UGCAUGU; as for B16, 0.0339 KA relative to UGCAUGU; as for B17, 0.00513 KA relative to UGCAUGU.
Consider B18, for which the binding signal is 0.738 KA relative to UGCAUGU.
Under B19 stands 0.000393 KA relative to UGCAUGU; under B20, 0.0215 KA relative to UGCAUGU; under B21, 0.00545 KA relative to UGCAUGU.
Under B22 stands 0.0241 KA relative to UGCAUGU.
Take B23: the binding signal was 0.0284 KA relative to UGCAUGU.
For the molecule B24, the binding signal was 0.0381 KA relative to UGCAUGU.
In the case of B25, the binding signal is 0.0339 KA relative to UGCAUGU.
B26: the binding signal is 0.00958 KA relative to UGCAUGU.
For the molecule B27, the binding signal is 0.0303 KA relative to UGCAUGU.
Take B28: the binding signal was 0.0133 KA relative to UGCAUGU.
As for B29, the figure is 0.0209 KA relative to UGCAUGU; as for B30, 0.00989 KA relative to UGCAUGU; as for B31, 0.0348 KA relative to UGCAUGU.
Under B32 stands 0.0208 KA relative to UGCAUGU.
As to B33, the binding signal was 0.0232 KA relative to UGCAUGU.
As for B34, the figure is 0.0328 KA relative to UGCAUGU.

The values are drawn from article PMC9911399, “Two distinct binding modes provide the RNA-binding protein RbFox with extraordinary sequence specificity”.
